High-throughput results deposited in PubChem by Sanford-Burnham Center for Chemical Genomics.
KKLEB tox = counter-screen for CF NF-kB inhibitors: cytotoxicity | 360,000 compounds, 0.36% hits | activity change (cytotoxicity), % at 5 µM | AID 602141 | KKLEB CF airway cells viability, ATPlite luminescence, overnight; stronger effect = lower value; cells stimulated with P. aeruginosa culture filtrate;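 active = corrected activity change at or below -50% at 5 µM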
HIF-2a block = inhibitors of HIF-2a. 786-0 RCC cells HIF-2a reporter, luciferase luminescence, overnight. inhibition, % at 18.8 µM. 360,000 compounds, 0.72% hits;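 active = inhibition of the luminescence signal of 40% or more relative to plate controls, in a single-dose primary screen at 18.75 µM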
TROY signal inh = blocks TROY-dependent signaling in reporter cells | Q293 LMP1-TROYcd NF-kB luciferase reporter, 4 h | inhibition, % at 10 µM | 360,000 compounds, 0.98% hits | AID 1347056;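 active = compounds whose plate-normalised and pattern-corrected inhibition of the luciferase reporter signal at the single screening dose is 50% or more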
CF NFkB block = blocks PAF-induced NF-kB reporter in cystic fibrosis cells; KKLEB NF-kB-GFP reporter, GFP fluorescence overnight; inhibition, % at 5 µM; 360,000 compounds, 0.86% hits;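 active = at least 50% inhibition at 5 µM, scaled per plate between neutral and stimulator controls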;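 also: PAF is a Pseudomonas aeruginosa culture filtrate used as stimulus; plate controls were PAF-stimulated DMSO wells for no effect and unstimulated DMSO wells for full effect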
Peg3 promoter = reduces Peg3 promoter-driven luciferase expression in HeLa; inhibition, % at 20 µM; HeLa PEG-Prom luciferase reporter, luminescence, overnight; AID 588405; 360,000 compounds, 1.7% hits;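 active = inhibition of at least 50% at 20 µM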
TWEAK-Fn14 inh = TWEAK-Fn14 signaling inhibition. TWEAK-stimulated Fn14 reporter cells, luciferase luminescence, 8 h. inhibition, % at 10 µM. 360,000 compounds, 2% hits. AID 1159606; in the data active = inhibition above about 50%
CF NFkB inh conf = confirmation of cystic fibrosis induced NF-kB inhibitors; shares compounds with CF NFkB block; KKLEB CF airway cells, PAF-induced NF-kB-GFP fluorescence, overnight; inhibition, % at 5 µM; 1,300 compounds, 64% hits; AID 602472; in the data active = inhibition above about 40%;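 also: stimulus PAF is a Pseudomonas aeruginosa filtrate and not platelet activating factor; plate controls were DMSO wells with stimulus for no effect and unstimulated DMSO wells for full effect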
An asterisk follows results filed as active. Most compounds without a hit are left out; they make up all but 4% or so of the library.

Screening O=C(O)COc1ccc2occ(C(=O)c3ccccc3)c2c1 returned KKLEB tox 0, HIF-2a block 7, TROY signal inh -1, CF NFkB block 6, Peg3 promoter 7 and TWEAK-Fn14 inh -6.
`C[C@H](CO)N1C[C@H](C)[C@@H](CN(C)S(=O)(=O)c2cccs2)Oc2ccc(NC(=O)Nc3ccccc3)cc2C1=O` gave KKLEB tox 14, HIF-2a block 4, TROY signal inh -2, CF NFkB block -4, Peg3 promoter 29 and TWEAK-Fn14 inh 11.
For Cc1nnc(Sc2nc3ccccc3o2)c2ccccc12 the results were KKLEB tox -35, HIF-2a block -40, TROY signal inh -20, CF NFkB block 55*, Peg3 promoter -102, TWEAK-Fn14 inh 36 and CF NFkB inh conf 52*.
For Cc1cc(Br)cn2c(Cc3ccsc3)c(-c3ccc(Cl)cc3)nc12 the results were KKLEB tox -2, HIF-2a block -12, TROY signal inh 12, CF NFkB block 50*, Peg3 promoter 46, TWEAK-Fn14 inh 43 and CF NFkB inh conf 13.
Screening CCN1CCN(c2ccc(S(=O)(=O)N3CCCCC3)cc2NC(=O)Cc2ccccc2)CC1 returned KKLEB tox -48, HIF-2a block 4, TROY signal inh -4, CF NFkB block 57*, Peg3 promoter 16, TWEAK-Fn14 inh 7 and CF NFkB inh conf 18.
Cc1ccc(-c2ccc(CN3C(C(C)C)C(=O)N(Cc4cn(CCC5OCCO5)nn4)CCS3(=O)=O)cc2)c(C)c1 (stereo not drawn) was read as KKLEB tox -14, HIF-2a block -18, TROY signal inh 24, CF NFkB block 65*, Peg3 promoter 16, TWEAK-Fn14 inh 34 and CF NFkB inh conf 36.
COc1ccc(-c2cncnc2-c2ccc(OC)cc2O)cc1 was read as KKLEB tox -9, HIF-2a block 19, TROY signal inh 41, CF NFkB block 62*, Peg3 promoter 8, TWEAK-Fn14 inh 69* and CF NFkB inh conf 83*.
CCOC(=O)c1c(NC(=O)CS(=O)(=O)c2cn(CC)c3ccccc23)sc2c1CCCCC2 was read as KKLEB tox 9, HIF-2a block 12, TROY signal inh 2, CF NFkB block -3, Peg3 promoter 17 and TWEAK-Fn14 inh 4.
For CCC(=O)Nc1nc(C)c(-c2csc(Nc3cccc(O)c3)n2)s1 the results were KKLEB tox -4, HIF-2a block -50, TROY signal inh -9, CF NFkB block 62*, Peg3 promoter -59, TWEAK-Fn14 inh 6 and CF NFkB inh conf 87*.
`CC(=O)c1ccc(Nc2ncnc3ccc(Br)cc23)cc1` gave KKLEB tox -27, HIF-2a block 17, TROY signal inh 13, CF NFkB block 60*, Peg3 promoter -9, TWEAK-Fn14 inh 9 and CF NFkB inh conf 46*.
For CCC(CO)Oc1cc(NCc2ccccc2C(F)(F)F)c2ncn(C(C)C)c2c1 (stereo not drawn) the results were KKLEB tox -17, HIF-2a block 22, TROY signal inh -1, CF NFkB block 61*, Peg3 promoter 39, TWEAK-Fn14 inh 10 and CF NFkB inh conf 11.
Screening Cc1cccc(-c2noc(CCC(=O)NC3CCCCC3)n2)c1 returned KKLEB tox 8, HIF-2a block -18, TROY signal inh -3, CF NFkB block -9, Peg3 promoter 1 and TWEAK-Fn14 inh 20.
O=c1[nH]c2ccccc2nc1-c1ccccc1 was read as KKLEB tox 16, HIF-2a block -179, TROY signal inh -35, CF NFkB block -7, Peg3 promoter -121 and TWEAK-Fn14 inh -15.
`Clc1ccc(C(c2ccccc2)N2CCNCC2)cc1` (stereo not drawn) gave KKLEB tox -11, HIF-2a block -4, TROY signal inh -9, CF NFkB block 3, Peg3 promoter -22 and TWEAK-Fn14 inh 12.
`CC1(C)C(=O)C2(CCCCC2)C(=O)OC1C(=O)c1ccccc1` (stereo not drawn) gave KKLEB tox -4, HIF-2a block 7, TROY signal inh -3, CF NFkB block 8, Peg3 promoter -4 and TWEAK-Fn14 inh 13.
For CCCCN(C(=O)c1ccc(N2CCCC2=O)cc1)c1c(N)n(Cc2ccccc2)c(=O)[nH]c1=O the results were KKLEB tox 8, HIF-2a block 18, TROY signal inh 21, CF NFkB block 58*, Peg3 promoter -23, TWEAK-Fn14 inh -14 and CF NFkB inh conf 36.
Screening c1cncc(-c2ccc3ncnc(NCc4ccc5c(c4)OCO5)c3c2)c1 returned KKLEB tox -13, HIF-2a block 19, TROY signal inh 12, CF NFkB block 55*, Peg3 promoter 18, TWEAK-Fn14 inh 35 and CF NFkB inh conf 65*.
`Cc1c(C(=O)NCc2ccc(Cl)c(Cl)c2)sc(=O)n1Cc1ccc(C(=O)N(C)C)cc1` gave KKLEB tox 5, HIF-2a block 12, TROY signal inh 24, CF NFkB block 0, Peg3 promoter 21 and TWEAK-Fn14 inh 20.
CC(C)(C)c1ccc(OCC(=O)NNC(=O)Cc2cccs2)cc1 was read as KKLEB tox 14, HIF-2a block 9, TROY signal inh -22, CF NFkB block 0, Peg3 promoter -2 and TWEAK-Fn14 inh 0.
Screening N#Cc1c(N)nc2c3c(sc(=N)c2c1N)NC(=O)CC3c1ccccc1 (stereo not drawn) returned KKLEB tox -11, HIF-2a block 9, TROY signal inh -13, CF NFkB block 10, Peg3 promoter 23 and TWEAK-Fn14 inh -22.
Screening COc1ccc(CN(C(=O)CSc2nnc(-c3ccc(F)cc3)o2)c2ccc(F)cc2)cc1 returned KKLEB tox -1, HIF-2a block -13, TROY signal inh 1, CF NFkB block 9, Peg3 promoter -9 and TWEAK-Fn14 inh 10.
Screening Cc1ccc(Cl)cc1-c1cc(C(=O)NCc2cc(C(F)(F)F)cc(C(F)(F)F)c2)[nH]n1 returned KKLEB tox -31, HIF-2a block -29, TROY signal inh 43, CF NFkB block 59*, Peg3 promoter 40, TWEAK-Fn14 inh 61* and CF NFkB inh conf 63*.
Cc1c(CCNC=O)cc(C)c2c3c(oc12)CCCC3 was read as KKLEB tox -12, HIF-2a block -272, TROY signal inh -49, CF NFkB block 58*, Peg3 promoter -341, TWEAK-Fn14 inh -10 and CF NFkB inh conf 19.
For COc1ccc(NC(=O)CN(C)C(=O)C(C)Sc2ccccc2)cc1 (stereo not drawn) the results were KKLEB tox -1, HIF-2a block 16, TROY signal inh -16, CF NFkB block -3, Peg3 promoter 10 and TWEAK-Fn14 inh -14.
For Cc1ccc(C(=O)Nc2cccc(C(F)(F)F)c2)cc1NC(=O)c1ccno1 the results were KKLEB tox -4, HIF-2a block -15, TROY signal inh 5, CF NFkB block 60*, Peg3 promoter 27, TWEAK-Fn14 inh -36 and CF NFkB inh conf 71*.
